Values joined by “and” are separate entries in the source; they are usually repeats but may differ in a detail not shown here. Identical values can stand only once. This is part of a sample that, as a whole, favours compounds with a hit. Of some 79,000 tested, about 15% had one in any assay. Unmarked numbers belong to inactive results. Active and inactive are the calls of the source. No stated cut-off is given here; in the data, active means growth inhibition above about 70%; inactive means the rest. Where a SMILES comes first, the peptide text is derived from it. The star is where a group is joined. Boc = CC(C)(C)OC(=O)*
Columns and labels:
[1] = NCI Yeast Anticancer Drug Screen. Data for the rad50 strain (AID 155);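 further: 0% = growth of vehicle-only cultures of the same strain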; settings: S. cerevisiae rad50 strain growth inhibition, hits give high values; at 50.0 µM unless noted
Method in brief: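 Growth of the mutant yeast was measured after compound exposure and referenced to vehicle-treated cultures.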

[2] = NCI Yeast Anticancer Drug Screen. Data for the mec2-1 strain (AID 157); settings: S. cerevisiae mec2-1 strain, hits give high values; at 50.0 µM unless noted
Method in brief: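 Each compound was tested on mec2-1 yeast, a strain altered in DNA damage repair or cell cycle control. Growth inhibition is reported relative to vehicle.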

[3] = NCI Yeast Anticancer Drug Screen. Data for the sgs1 mgt1 strain (AID 161);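 further: 0% = growth of cultures given vehicle only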; settings: S. cerevisiae sgs1 mgt1 strain, hits give high values; at 50.0 µM unless noted
Method in brief: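 Read-out: growth inhibition vs vehicle controls. Cells: mutant yeast strain deficient in DNA damage repair.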

[4] = NCI Yeast Anticancer Drug Screen. Data for the cln2 rad14 strain (AID 165);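 further: 0% = growth equal to vehicle treated cultures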; settings: S. cerevisiae cln2 rad14 strain, hits give high values; at 50.0 µM unless noted
Method in brief: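 Test compounds were added to cln2 rad14 yeast cultures; inhibition of growth was then determined by comparison with vehicle treatment.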

[5] = NCI Yeast Anticancer Drug Screen. Data for the bub3 strain (AID 167); settings: S. cerevisiae bub3 mutant strain, hits give high values; at 50.0 µM unless noted
Method in brief: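 Whole-cell yeast assay. The mutant strain was incubated with compounds, and growth inhibition was determined by comparison with vehicle-treated cells.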

[6] = NCI Yeast Anticancer Drug Screen. Data for the mlh1 rad18 strain (AID 175); settings: S. cerevisiae mlh1 rad18 strain growth inhibition, hits give high values; at 50.0 µM unless noted
Method in brief: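 Inhibition values reflect reduced growth of mutant yeast versus vehicle-treated controls following compound exposure; the mutations affect DNA damage repair.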

Row | Structure (SMILES) | growth inhibition [1] | growth inhibition [2] | growth inhibition [3] | growth inhibition [4] | growth inhibition [5] | growth inhibition [6]
1 | NC1CCC(C(=O)O)CC1 (stereo not drawn) | -3% and -3.15% | 0.95% and 15.9% | -3.5% and 4.4% | -52% and 57% | 6.15% and 61.3% | -7.65% and 28.4%
2 | COP(=O)(OC)/C(=C/c1cn(C(C)=O)c2ccccc12)NC(C)=O | -21% | -49.9% | -13.1% | 13.1% | 15.4% | -8.25%
3 | N#Cc1ccccc1NC(=O)C(=O)c1c(O)c2ccccc2oc1=O | -13.8% | -6.8% | -16.1% | -16.9% | -12.2% | -25%
4 | O=C(N/N=C/c1ccc(Cl)cc1)c1cccc([N+](=O)[O-])c1 | -1.5% | 7.7% | -3.6% | 4.25% | 8.35% | -5.7%
5 | COc1cc(C2NC(C(=O)O)CS2)cc(OC)c1OC (stereo not drawn) | -22.4% | -14.7% | 0.5% | -19.1% | -9.2% | -5.85%
6 | CCOC(=O)c1ccc(N=Cc2ccc(N(CCC#N)CCC#N)cc2)cc1 | 9.35% | 1.65% | -7.25% | 3.7% | -1.5% | -7.45%
7 | COc1ccc(N=Nc2nc(N)c(C(N)=O)[nH]2)cc1 | -8.65% | -7.55% | -4.75% | -28.5% | 5.7% | -16.6%
8 | CCOCNC(=O)NCC(F)(F)C(F)(F)C(F)(F)C(F)(F)C(F)(F)C(F)(F)C(F)(F)F | -1.55% | -21.5% | -4.6% | -5.5% | -1.65% | 12.9%
9 | CCOC(C)C(Nc1ccc(C(=O)O)cc1)C(=O)Nc1ccc(C(=O)O)cc1 (stereo not drawn) | 9.8% | 2% | 4.5% | -29.4% | -5.6% | -10.7%
10 | CCC(C)C(O)C(C(=O)O)C1CCCCC1 (stereo not drawn) | 31.6% | 23.2% | 15.4% | 39.5% | 23.9% | 26%
11 | Cc1ccc(S(=O)(=O)NC(=O)NC(C)C(=O)O)cc1 (stereo not drawn) | -1.15% | -5.65% | -13.2% | 0.2% | 2.5% | -7.65%
12 | CCCCCC(=O)OC(c1ccc(Cl)cc1)c1ccc(Cl)cc1 | -5.2% | -26.2% | 5.5% | 12.6% | 26.8% | 5.3%
13 | CCOC(=O)c1[nH]c(C)c(C#N)c1C | -34.4% | -26.6% | -12.7% | -34.6% | -20.8% | -19.1%
14 | O=C1NCC(CCl)O1 (stereo not drawn) | 8.3% | -12.2% | -2.15% | 9.3% | 18.1% | 1.9%
15 | CCCNC(=O)Oc1ccccc1C(=O)NCO | -3.5% | 0.4% | -9.35% | -14.1% | 16.8% | -6.4%
16 | O=C(CC1=Nc2nnc(-c3nnc4n3C(=O)C(CC(=O)c3cccnc3)=N4)n2C1=O)c1cccnc1 | -5% | -8.55% | -1.35% | -19.2% | -6.35% | -12.7%
17 | O=C(O)CCC1NC(/C(=C/c2ccccc2O)NC(=O)c2ccccc2)OC1=O (stereo not drawn) | -0.75% | -8.1% | -14.1% | -19.1% | -8.25% | -16.1%
18 | COC(=O)C(CCSC)NC(=O)C1CSC(C)(C)N1C=O (stereo not drawn) | 0.65% | 0.2% | 39.2% | -1.85% | 44.5% | -1.85%
19 | Clc1nc(NCCc2ccccc2)c2ncn(-c3ccccc3)c2n1 | 52.9% | 47.2% | 34.1% | 12.9% | 68.2% | 42.8%

Row | Structure (SMILES) | growth inhibition [1] | growth inhibition [2] | growth inhibition [3] | growth inhibition [4] | growth inhibition [5] | growth inhibition [6]
20 | CC1=Nc2ccccc2C12C(c1ccccc1)C(c1ccccc1)C(=O)N1c3ccccc3CC12 (stereo not drawn) | -2.25% | -16.4% | -33.6% | 20.1% | -14.3% | -1.65%
21 | O=C(O)c1ccccc1Br | 1.1% | 5.4% | -13.6% | -6.95% | -17.4% | -3.35%
22 | Cc1cc(C)c(CC(=O)c2ccccc2)c(C)c1 | 0% | -9.5% | -1.9% | -32% | 0.95% | -5%
23 | CCCCC1=C(c2ccccc2)/C(=N/Nc2ccc([N+](=O)[O-])cc2[N+](=O)[O-])c2ccccc21 | 12.7% | -1.45% | 5.65% | -2.85% | 1.2% | 9%
24 | COC(=O)C(Cc1c[nH]c2ccccc12)NC(=O)C(Cc1c[nH]c2ccccc12)NC(=O)C(Cc1c[nH]c2ccccc12)NC(=O)C(Cc1c[nH]c2ccccc12)NC(=O)C(Cc1c[nH]c2ccccc12)NC(=O)C(Cc1c[nH]c2ccccc12)NC(=O)OC(C)(C)C (stereo not drawn) (Boc-WWWWWW-OMe; configuration not given here) | -6.8% | -12.7% | -18.4% | 7.25% | 8.25% | 16.4%
25 | Nc1nc(NCCO)c(NC=O)c(=O)[nH]1 | -11.6% | 6% | -2.6% | -34.4% | -13.8% | -1.35%
26 | Cn1c(O)c(N=NC(=O)Cc2c[nH]c3ccccc23)c2ccccc21 | -6.95% | -3.75% | 4.8% | -7.05% | -2.2% | -19.1%
27 | O=C(O)CC(O)(CC(=O)O)C(=O)O | 25% | 17.9% | -19.6% | 3.65% | -0.25% | 9.25%
28 | CC(C)N(Cc1ccccc1)S(=O)(=O)c1n[nH]c(C(C)(C)C)n1 | 3.2% | -27.1% | -3.65% | -5.8% | -6.75% | -0.75%
29 | CC(C)OC(=O)c1ccc(CCC2=CC(=O)C(Br)=CC2=O)cc1 | 50.7% | 62.4% | 65.5% | 56% | 51% | 90% (active)
30 | CCOC(=O)c1cccc(N)c1C(=O)OCCN(CC)CC | 1.65% | 0.15% | -3.75% | -25.2% | 19.4% | 3.55%
31 | O=C1/C(=C/c2ccc(Cl)cc2)CCC1CN1CCOCC1 (stereo not drawn) | 89.8% (active) | 92.2% (active) | 89.2% (active) | 92.3% (active) | 91.1% (active) | 92% (active)
32 | CCCSc1ncnc2nc[nH]c12 | 23.6% | -1% | 9.7% | -15.1% | -13.7% | 16.9%
33 | O=C1COC(=O)CO1 | -15.6% | -18.9% | -5.7% | 34.2% | 8.55% | -10.7%
34 | CC(C)N1C(=O)N(Cl)C2C1N(Cl)C(=O)N2Cl (stereo not drawn) | 15% | -0.4% | -6.7% | 22.6% | -3.55% | 53.9%
35 | CCC1=CCN(c2ccccn2)OC1c1ccc(OC)cc1 (stereo not drawn) | 32.6% | 13.7% | 49.2% | 22.3% | 40.2% | 24.1%
36 | N#CC(C#N)N=O (tested in a mixture with another compound) | -4.1% | -15.3% | -15.2% | -19.7% | -6.9% | -6.25%
37 | O=C1CSC(c2ccccc2Cl)N1N1C(=O)CSC1c1ccccc1Cl (stereo not drawn) | 32.4% | 19.2% | 28.1% | 27.5% | 24.3% | 28.1%
38 | COc1ccccc1C(=O)NCC1CCCN2CCCCC12 (stereo not drawn) | 6.5% | -6.95% | 14.9% | -6.5% | 0.7% | -45.4%

From PubChem BioAssay (NCI)
